Calls of active or inactive are those of the source. Calls come from the whole dose curve; as a rule, active = well fitted inhibition curve with a large enough effect; inactive = flat fitted curve, though single readings scatter. Square brackets hold non-standard residues; d marks the D form. Peptide text beside a SMILES is read from it. * marks the point of attachment. Dolaproine = CO[C@@H]([C@@H]1CCCN1)[C@@H](C)C(=O)O; Dil = CC[C@H](C)[C@H](NC)[C@@H](CC(=O)O)OC; NMe2Val = CC(C)[C@@H](C(=O)*)N(C)C; X1 = C[C@@H](N*)[C@@H](O)c1ccccc1; NMeV = CN[C@H](C(=O)O)C(C)C
Experiment: Identification of antibody-drug conjugate (ADC) payloads which are substrates of ATP-binding cassette drug efflux transporters: ABCB1-HeLa-KB-8-5-11 cell line with tariquidar
Conditions: KB-8-5-11 (P-gp) + tariquidar, viability, CellTiter-Glo, 48 h
Description: Antibody-drug conjugates (ADCs) feature an antibody recognizing a specific protein joined to a potent toxic payload. Numerous antibody-drug conjugates have received FDA approval; however, clinical resistance arises. Resistance mechanisms include decreased expression or mutation of the antibody target, impaired payload release, or increased expression of ATP-binding cassette (ABC) efflux transporters associated with multidrug resistance. We therefore sought to characterize the interaction of ABC multidrug transporters with ADC payloads. We performed a high-throughput screen with 27 common ADC payloads using cells lines expressing ABC transporters P-glycoprotein (P-gp, encoded by ABCB1) or ABCG2 (encoded by ABCG2). Confirmatory assays were also performed using cells transfected to express P-gp, ABCG2, or MRP1 (encoded by ABCC1). Several commonly used ADC payloads were substrates of P-gp, including calicheamicin gamma1, monomethyl auristatin E, DM1, and DM4. All the pyrrolobenzodiazepines tested - SJG136, SGD-1882, SG2057, and SG3199 - were substrates of P-gp, ABCG2, and MRP1. […] These findings highlight the risk of transporter-mediated resistance with certain ADC payloads and underscore the importance of selecting payloads that evade ABC transporter recognition in future ADC development.
HEK-293 cells were transfected with empty vector (pcDNA) or vector containing the human ABCB1 (MDR-19), ABCG2 (R-5), or ABCC1 gene (MRP1) and were maintained in EMEM with 2 mg/mL G418 added to maintain transporter expression. The HeLa derivative KB-3-1 and the P-gp overexpressing KB-8-5-11 subline were maintained in DMEM; KB-8-5-11 additionally received 100 ng/mL colchicine. H460 parental cells were obtained from the Division of Cancer Treatment and Diagnosis Tumor Repository, National Cancer Institute at Frederick, MD and were cultured in RPMI. The ABCG2 expressing subline H460 MX20 was generated by selecting H460 cells in 20 nM mitoxantrone. Media in all cases was supplemented with 10% FBS and 1% penicillin-streptomycin. We explored 27 common ADC payloads, in two orthogonal, paired cell line sets-a drug selected and transfected set for each transporter--to identify substrates of the ABC transporters P-gp and ABCG2. Compounds were sourced from Levena Biopharma (San Diego, CA), Selleck Chem (Houston, TX), ChemieTek (Indianapolis, IN), or Microsource Discovery Systems (Gaylordsville, CT). Screening was performed as previously described. Briefly, cells were plated at a density of 500 cells/well in 1536 well plates with compounds added using a 1536-head pin tool (Kalypsys, San Diego CA). Cells were incubated with cytotoxic drugs and processed with CellTiter Glo reagent (Promega, Madison, WI) to determine viability after 48 hours. P-gp substrates were identified by comparing compound activity between paired sets of low-expressing (sensitive) and over-expressing (resistant) cell lines.

| SMILES | Potency |
| --- | --- |
| CC[C@H](C)[C@@H]([C@@H](CC(=O)N1CCC[C@H]1[C@H](OC)[C@@H](C)C(=O)N[C@H](C)[C@@H](O)c1ccccc1)OC)N(C)C(=O)[C@@H](NC(=O)[C@H](C(C)C)N(C)C)C(C)C | 0.2 nM (active) |
| CC[C@H](C)[C@@H]([C@@H](CC(=O)N1CCC[C@H]1[C@H](OC)[C@@H](C)C(=O)N[C@@H](Cc1ccccc1)C(=O)O)OC)N(C)C(=O)[C@@H](NC(=O)[C@H](C(C)C)N(C)C)C(C)C (NMe2Val-V[Dil][Dolaproine]F-OH) | 18.8 nM (active) |
| CC[C@@]1(O)C(=O)OCc2c1cc1n(c2=O)Cc2cc3ccccc3nc2-1 | 375 nM (active) |
| COc1cccc2c1C(=O)c1c(O)c3c(c(O)c1C2=O)C[C@@](O)(C(=O)CO)CC3OC1CC(N2CCOC(OC)C2)C(O)C(C)O1 (some centres not stated) | 10.6 nM (active) |
| CC[C@H](C)[C@@H]1NC(=O)CNC(=O)[C@H]2Cc3c([nH]c4cc(O)ccc34)S(=O)C[C@H](NC(=O)CNC1=O)C(=O)N[C@@H](CC(N)=O)C(=O)N1C[C@H](O)C[C@H]1C(=O)N[C@@H]([C@@H](C)[C@@H](O)CO)C(=O)N2 (some centres not stated) | 4200 nM (active) |
| COc1cc2cc(c1Cl)N(C)C(=O)C[C@H](OC(=O)C(C)C)[C@]1(C)O[C@H]1[C@H](C)[C@@H]1C[C@@](O)(NC(=O)O1)[C@H](OC)C=CC=C(C)C2 | 0.1 nM (active) |
| CC[C@H](C)[C@@H]([C@@H](CC(=O)N1CCC[C@H]1[C@H](OC)[C@@H](C)C(=O)N[C@H](C)[C@@H](O)c1ccccc1)OC)N(C)C(=O)[C@@H](NC(=O)[C@@H](NC)C(C)C)C(C)C (H-[NMeV]V[Dil][Dolaproine]-X1) | 0.2 nM (active) |

From PubChem BioAssay AID2202239 (National Center for Advancing Translational Sciences (NCATS), 2025)
